Unmarked numbers belong to inactive results. The source made the active and inactive calls.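 How the source made its calls: active means thallium flux through the channel raised or lowered by more than 3 SD from vehicle-only wells, actives on both sides; inactive means the rest.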
Key:
Experiment in all cases: modulators of BK channel variants, profiling panel, selectivity assay, cell-based, U2OS BacMam, thallium flux, beta subunits (AID 1259406);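 further: initial slope of Thallos dye fluorescence rise after thallium is added; log ratio against the mean of 0.3% DMSO vehicle wells on the same plate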
F380Y = conditions: at 30 µM
F380Y/beta1 = conditions: at 30 µM
F380Y/beta2Delta = conditions: at 30 µM
F380Y/beta4 = conditions: at 30 µM
[1] = biological target: Calcium-activated potassium channel subunit alpha-1 (Homo sapiens) + Leucine-rich repeat-containing protein 26 (Homo sapiens) (UniProt Q12791+Q2I0M4); conditions: F380Y/Slo1WT/gamma1, at 30 µM
R275C = conditions: at 30 µM
R275C/beta1 = conditions: at 30 µM
R275C/beta2Delta = conditions: at 30 µM
R275C/beta4 = conditions: at 30 µM
R275C/Slo1WT/beta2 = conditions: at 30 µM

Chain of Calcium-activated potassium channel subunit alpha-1 (Homo sapiens) + Leucine-rich repeat-containing protein 26 (Homo sapiens) (Q2I0M4 whole entry, looked up, one chain of several): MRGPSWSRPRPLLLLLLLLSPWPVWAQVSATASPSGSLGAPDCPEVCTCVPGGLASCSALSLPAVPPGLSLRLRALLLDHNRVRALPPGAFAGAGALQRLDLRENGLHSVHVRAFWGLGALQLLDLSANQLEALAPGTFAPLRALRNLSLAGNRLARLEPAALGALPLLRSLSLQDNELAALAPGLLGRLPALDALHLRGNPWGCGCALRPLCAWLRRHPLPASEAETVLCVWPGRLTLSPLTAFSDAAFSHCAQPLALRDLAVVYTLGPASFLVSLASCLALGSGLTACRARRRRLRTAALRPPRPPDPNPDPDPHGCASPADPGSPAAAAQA

Row | SMILES | log fold change Tl+ flux (F380Y) | log fold change Tl+ flux (F380Y/beta1) | log fold change Tl+ flux (F380Y/beta2Delta) | log fold change Tl+ flux (F380Y/beta4) | log fold change Tl+ flux [1] | log fold change Tl+ flux (R275C) | log fold change Tl+ flux (R275C/beta1) | log fold change Tl+ flux (R275C/beta2Delta) | log fold change Tl+ flux (R275C/beta4) | log fold change Tl+ flux (R275C/Slo1WT/beta2)
1 | Cn1c(NCCN(CCO)CCCc2ccc([N+](=O)[O-])cc2)cc(=O)n(C)c1=O | -0.0604 | -0.0554 | -0.007 | -0.0379 | 0.0127 | -0.128 (active) | -0.0368 | 0.012 | -0.00107 | 0.0338
2 | CN(C)CC[C@@H](c1ccc(Br)cc1)c1ccccn1 | 0.102 | 0.0384 | -0.012 | 0.0692 | 0.0361 | -0.0783 | 0.0411 | 0.0403 | 0.00601 | 0.00129
3 | CNS(=O)(=O)Cc1ccc2[nH]cc(CCN(C)C)c2c1 | 0.0165 | -0.000461 | 0.0184 | 0.00469 | -0.0149 | 0.0314 | -0.0158 | 0.00098 | -0.0449 | 0.0327
4 | COc1cc(C)c(Cc2cnc(N)nc2N)cc1OC | 0.0111 | 0.0334 | 0.0137 | 0.0281 | 0.0784 | -0.0521 | 0.0546 | 0.0143 | 0.00157 | 0.0258
5 | CC(Oc1c(Cl)cccc1Cl)C1=NCCN1 (stereo not given) | 0.00819 | -0.000881 | -0.00369 | 0.0154 | 0.00177 | -0.0395 | 0.0393 | 0.00761 | 0.0269 | 0.0415
6 | COC1=C(OC)C(=O)C(CCCCCCCCCCO)=C(C)C1=O | -0.163 (active) | 0.138 (active) | -0.557 (active) | -0.388 (active) | -0.413 (active) | -0.199 (active) | -0.0599 | -0.151 (active) | -0.0932 (active) | -0.0534
7 | COC(=O)C1=C(C)NC(C)=C(C(=O)O[C@@H]2CCCN(Cc3ccccc3)C2)[C@@H]1c1cccc([N+](=O)[O-])c1 | -0.0664 | -0.000881 | -0.042 | -0.0532 | -0.0108 | -0.0526 | 0.192 (active) | 0.191 (active) | -0.0168 | -0.0109
8 | COc1ccc(C(=O)NCc2ccc(OCCN(C)C)cc2)cc1OC | -0.0346 | -0.00341 | -0.0465 | -0.0244 | -0.0979 (active) | -0.0872 | -0.00904 | -0.0505 | 0.0059 | 0.00939
9 | Cc1cccc(C)c1OCC(C)N (stereo not given) | -0.014 | 0.0282 | 0.00522 | 0.033 | 0.0106 | 0.0441 | 0.0258 | 0.00537 | 0.0107 | 0.0729
10 | CN1CCN(C2=Nc3cc(F)ccc3Cc3ccccc32)CC1 | 0.06 | 0.0457 | 0.0383 | 0.075 | -0.0172 | -0.0264 | 0.0276 | 0.0198 | 0.0369 | 0.0225
11 | CN1[C@@H]2CC[C@H]1CC(OC(=O)c1c[nH]c3ccccc13)C2 (stereo not given in full) | 0.0406 | 0.0426 | 0.0725 | 0.0611 | -0.0185 | -0.064 | 0.026 | 0.045 | 0.0432 | 0.00303
12 | CCOc1cc(N)c(Cl)cc1C(=O)NCC1CN(Cc2ccc(F)cc2)CCO1 (stereo not given) | -0.0328 | 0.0819 | 0.0207 | -0.0442 | 0.0207 | -0.0128 | 0.0447 | 0.108 (active) | 0.0132 | 0.00286
